These results are taken from ChEMBL document CHEMBL3433997, “St. Jude Leishmania screening dataset” (2016).

Solute carrier family 2, facilitated glucose transporter member 1 (Homo sapiens), sequence (P11166 whole entry): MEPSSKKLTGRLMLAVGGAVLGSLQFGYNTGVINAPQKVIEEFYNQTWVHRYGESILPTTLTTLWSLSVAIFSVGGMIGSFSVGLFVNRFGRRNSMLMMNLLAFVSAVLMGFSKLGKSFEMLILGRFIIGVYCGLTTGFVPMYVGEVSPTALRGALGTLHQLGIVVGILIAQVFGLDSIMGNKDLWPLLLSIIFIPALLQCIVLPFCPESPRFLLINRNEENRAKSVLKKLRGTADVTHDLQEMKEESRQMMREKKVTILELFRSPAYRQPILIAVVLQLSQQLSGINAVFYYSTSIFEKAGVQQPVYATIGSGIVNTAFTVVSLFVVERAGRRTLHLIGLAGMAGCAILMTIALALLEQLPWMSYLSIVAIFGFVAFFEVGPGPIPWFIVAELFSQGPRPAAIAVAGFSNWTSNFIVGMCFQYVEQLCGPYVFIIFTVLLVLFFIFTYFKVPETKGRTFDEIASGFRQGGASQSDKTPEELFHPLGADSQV

The experiment concerns the target Solute carrier family 2, facilitated glucose transporter member 1 (Homo sapiens) (UniProt P11166). Briefly: ST_JUDE_LEISH: Cytotoxicity at 2uM final concentration against transgenic Leishmania Mexicana promastigotes LmGLUT1 that are glucose transport deficient and complemented with the human glucose transporter GLUT1. Activity is measured by DNA content using SYBR green in vitro. Format: functional.
On to `Cc1cc(=O)c(-c2ccc(OCCSc3ccc(C(F)(F)F)cn3)cc2)c(C)[nH]1`, for which the inhibition amounted to 2.89%.

As for `NC(=O)c1cnc2cc(-c3ccncc3)cc(Nc3ccc(NC(=O)C4CCCCC4)cc3)c2c1`, the inhibition worked out at 2.17%.

`O=c1ccc(-c2nc3cc(Cl)c(Cl)cc3n2Cc2ccc(Cl)cc2Cl)c[nH]1`: the inhibition was -0.54%.

For `Cc1ccccc1C1CCN(C2CCC(NC(=O)/C=C/c3ccc(C(F)(F)F)cc3F)CC2)CC1` (stereo not given), the inhibition is 1.85%.

Regarding `O=C(NC1CCC(N2CCC(c3nc4ccccc4s3)CC2)CC1)c1cc2ccccc2[nH]1` (stereo not given), the inhibition is -0.44%.

As to `CCCC1N=C(N)N=C(N)N1c1ccc(C)cc1` (stereo not given), the inhibition came to 4.06%.

Consider `O=[N+]([O-])c1ccc(C2=NN(S(=O)(=O)c3c(Cl)cc(Cl)cc3Cl)CCCC2)cc1`, for which the inhibition is 0.34%.

With `FC(F)(F)c1ccc2[nH]ccc(=NN=Cc3ccccc3)c2c1`, the inhibition is 1.45%.

`CC(C)(C)OC(=O)C1CCCN(Cc2ccc(-c3cccc(-c4nc5ccccc5[nH]4)c3)cc2)C1` (stereo not given): the inhibition worked out at 3.21%.

As for `C=CCOC(=O)N1CCC(CNCc2cccc(-c3cccc(-c4nc5cc(F)ccc5[nH]4)c3)c2)C1` (stereo not given), the inhibition amounted to 1.39%.

With `Cc1onc(-c2ccccc2)c1-c1nc(NCc2ccccc2Cl)no1`, the inhibition amounted to 2.36%.

For `O=C(Nc1ccc(I)cc1)Nc1ccc(Cn2ncc(N3CCCNCC3)c(Cl)c2=O)cc1`, the inhibition is -2.09%.

With `O=C(NCC1CCN(CCN2CCC(c3cn(CCO)c4ccccc34)CC2)CC1)c1ccc(-c2ccc(C(F)(F)F)cc2)cc1`, the inhibition was 4.27%.

With `COCCCNC(=O)C1CCN(C(c2ccc(Cl)cc2)c2ccc(Cl)cc2)CC1`, the inhibition amounted to 2.3%.

`COc1ccc(C(=O)CCC(=O)N(CCC2CCCN2C)Cc2ccc(-c3ccc(CNCCc4ccc(S(C)(=O)=O)cc4)cn3)cc2)cc1F` (stereo not given): the inhibition came out at 11.4%.
